Measured values taken from PubChem BioAssay (NCATS).
Inconclusive results are not listed. Active and inactive are the calls of the source. Calls come from the whole dose curve; as a rule, active = well fitted inhibition curve with a large enough effect; inconclusive = small, poorly fitted or top-dose-only effect; inactive = flat fitted curve, though single readings scatter. *1 amine or outer side, *2 acyl side, *3 side chain or, on linkers, in order; H or OH if unused. Where a SMILES comes first, the peptide text is derived from it. Side-chain parts run from the residue outwards. [ ]: non-standard residue; d: D form. The star is where a group is joined. Ethylenediamine = C(CN[*:2])N[*:1]; Hyp = O=C(O)[C@@H]1C[C@@H](O)CN1; Phg = N[C@H](C(=O)O)c1ccccc1; CO = O=C([*:1])[*:2]; Bn = c1ccc(C*)cc1

target: Phospholipid hydroperoxide glutathione peroxidase GPX4 (Homo sapiens) (UniProt P36969); assay: Primary qHTS Assay for Inhibitors of Recombinant Selenoprotein Glutathione Peroxidase 4 (GPX4) (AID 1845192); details: recombinant GPX4, GR-coupled NADPH fluorescence, 15 min; series mostly up to 50 µM; activity change, negative = inhibition: at the top concentration; note: nearly all actives have a fitted effect of over 65% in size
Sequence (P36969 whole entry, looked up): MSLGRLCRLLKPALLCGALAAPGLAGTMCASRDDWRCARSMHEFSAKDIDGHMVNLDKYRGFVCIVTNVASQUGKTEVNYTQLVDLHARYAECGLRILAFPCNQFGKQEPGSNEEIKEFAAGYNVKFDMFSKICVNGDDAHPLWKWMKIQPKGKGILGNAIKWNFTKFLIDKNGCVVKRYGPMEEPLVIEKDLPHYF
Outline: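 NADPH consumption, followed by fluorescence at 340/450 nm between 0 and 15 min, reports GPX4 activity via coupled glutathione reductase (100 nM). Enzyme 200 nM was pre-exposed to compound 30 min; 0.5 mM cumene hydroperoxide and 1 mM GSH served as substrates.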
% is set by controls: 0 for no effect and ±100 for the full control effect; potency is the fitted concentration of half-maximal effect.

Compound | activity change, negative = inhibition | outcome | Potency
OB1OCc2cc(F)ccc21 | 2.79% (inactive) |  | 
O=[N+]([O-])c1ccc(/C=C/c2cccc(CO)n2)o1 |  | inactive | 
NCCCC[C@@H]1NC(=O)[C@@H](Cc2c[nH]c3ccccc23)NC(=O)[C@H](c2ccccc2)NC(=O)[C@@H]2C[C@@H](OC(=O)NCCN)CN2C(=O)[C@H](Cc2ccccc2)NC(=O)[C@H](Cc2ccc(OCc3ccccc3)cc2)NC1=O (cyclo([Hyp]([CO-Ethylenediamine])[Phg][dW]KY(Bn)F)) |  | inactive [at 27.8 µM] | 
CCC(C)CC(C)CCCCCCCCC(=O)N[C@H]1C[C@@H](O)[C@@H](NCCN)NC(=O)[C@@H]2[C@@H](O)CCN2C(=O)[C@H]([C@H](O)CCN)NC(=O)[C@H]([C@@H](O)[C@H](O)c2ccc(O)cc2)NC(=O)[C@@H]2C[C@@H](O)CN2C(=O)[C@H]([C@@H](C)O)NC1=O (some centres not stated) | -4% [at 27.8 µM] (inactive) |  | 
C=Cc1c(C)c2cc3nc(c(CC(=O)N[C@@H](CC(=O)O)C(=O)O)c4nc(cc5[nH]c(cc1[nH]2)c(C)c5CC)C(C)=C4C(=O)O)[C@@H](CCC(=O)O)[C@@H]3C | 0.244% (inactive) |  | 
O=C(O)C(O)C(O)C(=O)O (configuration not stated) | -16% (inactive) |  | 
O=C(OC1C[C@@H]2CC3C[C@@H](C1)N2CC3=O)c1c[nH]c2ccccc12 (some centres not stated) | -16.6% (inactive) |  | 
CO[C@H]1C[C@H](O[C@@H]2[C@H](C)O[C@H](O[C@@H]3/C(C)=C/C[C@@H]4C[C@@H](C[C@]5(C=C[C@H](C)[C@@H](C6CCCCC6)O5)O4)OC(=O)[C@@H]4C=C(C)C(O)[C@H]5OC/C(=C\C=C\[C@@H]3C)[C@]54O)C[C@@H]2OC)O[C@@H](C)[C@@H]1O (some centres not stated) | -20.9% (inactive) |  | 
CCNC(=O)CCC/C=C\C[C@@H]1[C@@H](/C=C/[C@@H](O)CCc2ccccc2)[C@H](O)C[C@@H]1O |  | inactive | 
NS(=O)(=O)c1ccc(-n2nc(C(F)(F)F)cc2-c2ccc(F)cc2)cc1 | 3.52% (inactive) |  | 
O[C@@H]1[C@@H](O)[C@@H](O)OC[C@@H]1O |  | inactive [at 150 µM] | 
OC[C@H]1O[C@@H](OC[C@H]2O[C@@H](O[C@@H]3[C@@H](O)[C@H](O)O[C@H](CO)[C@H]3O)[C@H](O)[C@@H](O[C@@H]3O[C@H](CO)[C@@H](O)[C@H](O)[C@H]3O)[C@@H]2O)[C@H](O)[C@@H](O)[C@@H]1O |  | inactive | 
CCCCC[C@H](O)/C=C/[C@@H]1[C@@H](C/C=C/CCCC(=O)O)[C@@H](O)C[C@H]1O | -26.9% (inactive) |  | 
C[C@](C#N)(COc1cc(C#N)ccc1C(F)(F)F)NC(=O)c1ccc(SC(F)(F)F)cc1 | -14.1% (inactive) |  | 
C=C1/C(=C/C=C2\CCC[C@]3(C)[C@@H]([C@H](C)CCCC(O)(C(F)(F)F)C(F)(F)F)CC[C@@H]23)C[C@@H](O)C[C@@H]1O |  |  | 14.1 µM (active)
NC(N)=NCCC[C@@H](N)C(=O)N[C@@H](CCCN=C(N)N)C(=O)N1CCC[C@H]1C(=O)N1C[C@H](O)C[C@H]1C(=O)NCC(=O)N[C@@H](Cc1cccs1)C(=O)N[C@@H](CO)C(=O)N1Cc2ccccc2C[C@@H]1C(=O)N1[C@H](C(=O)N[C@@H](CCCN=C(N)N)C(=O)O)C[C@@H]2CCCC[C@@H]21 |  | inactive [at 27.8 µM] | 
O=C1[C@@H]2[C@H]3CC[C@H](C3)[C@@H]2C(=O)N1C[C@@H]1CCCC[C@H]1CN1CCN(c2nsc3ccccc23)CC1 | -14.1% (inactive) |  | 
CCC(=O)O[C@]1(C(=O)COC(C)=O)CC[C@H]2[C@@H]3CCC4=CC(=O)CC[C@]4(C)[C@H]3[C@@H](O)C[C@@]21C | -5.03% (inactive) |  | 
CCCCCCCCCCCCCCCCCCCCCCCCCCCCO |  | inactive [at 0.409 µM] | 
CN1CC(O)c2cc(N=NC(=N)N)c(O)cc21 (configuration not stated) | -18.7% (inactive) |  | 
O=C(O)[C@@H]1C(=CCO)O[C@@H]2CC(=O)N12 |  | inactive [at 27.8 µM] | 
CN1N=C2CCN(C(=O)[C@H](COCc3ccccc3)NC(=O)C(C)(C)N)C[C@]2(Cc2ccccc2)C1=O |  | inactive | 
CCCCCCCCCCCCCCCC(=O)OC1CCCn2c1nc(C)c(CCN1CCC(c3noc4cc(F)ccc34)CC1)c2=O (configuration not stated) | -10.1% (inactive) |  | 
OCc1cc(C(O)CNCCCCCCOCCOCc2c(Cl)cccc2Cl)ccc1O (configuration not stated) | -2.73% (inactive) |  | 
C[N+]1(C)C2CC[C@H]1CC(OC(=O)C(O)c1ccccc1)C2 (some centres not stated) |  | inactive | 
COc1ccc(CC(C)(C)NC[C@H](O)c2cc(O)cc3c2OCC(=O)N3)cc1 | 4.22% (inactive) |  | 
CCC(=O)NC[C@@H]1C[C@H]1c1cccc2c1CCO2 | -9.26% (inactive) |  | 
